# Data as given in PubChem BioAssay (EPA / NIEHS).
# Records with an inconclusive call do not appear. Calls of active or inactive are those of the source. The calls were made as follows, unless noted: active = hit-call score of the fitted dose curve at least 0.9, where 1 is the maximum; inconclusive = response in the unintended direction; inactive = score below 0.9.
# Assays:
# [1] = molecular target: human Retinoic Acid Receptor beta (RARb), RARB (gene 5915) (UniProt P10826); experiment: ATG_RARb_TRANS: Attagene TRANS-FACTORIAL HepG2 Assay for human Retinoic Acid Receptor beta (AID 2283004)
# Chain of human Retinoic Acid Receptor beta (RARb), RARB (gene 5915) (P10826 whole entry, looked up, the tested form may be a part): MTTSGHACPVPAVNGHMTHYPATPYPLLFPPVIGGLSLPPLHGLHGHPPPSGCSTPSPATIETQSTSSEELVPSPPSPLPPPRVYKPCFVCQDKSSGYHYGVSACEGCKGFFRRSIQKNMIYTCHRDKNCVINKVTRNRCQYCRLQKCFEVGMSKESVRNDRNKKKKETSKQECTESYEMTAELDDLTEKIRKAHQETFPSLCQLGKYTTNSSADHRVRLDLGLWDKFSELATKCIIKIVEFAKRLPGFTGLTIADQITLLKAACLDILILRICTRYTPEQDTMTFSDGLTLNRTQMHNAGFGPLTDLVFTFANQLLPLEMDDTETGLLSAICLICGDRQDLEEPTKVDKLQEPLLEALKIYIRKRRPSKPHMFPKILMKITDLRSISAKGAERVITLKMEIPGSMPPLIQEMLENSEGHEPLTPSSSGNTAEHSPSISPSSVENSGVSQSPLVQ
# Procedure, shortened: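 Readout is reporter mRNA induction: RNA reverse-transcribed, PCR-amplified, FAM-labelled, HpaI-cut and resolved by capillary electrophoresis. Transiently transfected HepG2 cells carrying exogenous NR–Gal4 chimeras were dosed for 24 h; activity fitted upward relative to DMSO.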
# [2] = molecular target: Retinoic acid receptor alpha (Homo sapiens) (UniProt P10276); experiment: ATG_RARa_TRANS: Attagene TRANS-FACTORIAL HepG2 Assay for human Retinoic Acid Receptor alpha (RARa) (AID 2283005)
# Chain of Retinoic acid receptor alpha (Homo sapiens) (P10276 whole entry, looked up, the tested form may be a part): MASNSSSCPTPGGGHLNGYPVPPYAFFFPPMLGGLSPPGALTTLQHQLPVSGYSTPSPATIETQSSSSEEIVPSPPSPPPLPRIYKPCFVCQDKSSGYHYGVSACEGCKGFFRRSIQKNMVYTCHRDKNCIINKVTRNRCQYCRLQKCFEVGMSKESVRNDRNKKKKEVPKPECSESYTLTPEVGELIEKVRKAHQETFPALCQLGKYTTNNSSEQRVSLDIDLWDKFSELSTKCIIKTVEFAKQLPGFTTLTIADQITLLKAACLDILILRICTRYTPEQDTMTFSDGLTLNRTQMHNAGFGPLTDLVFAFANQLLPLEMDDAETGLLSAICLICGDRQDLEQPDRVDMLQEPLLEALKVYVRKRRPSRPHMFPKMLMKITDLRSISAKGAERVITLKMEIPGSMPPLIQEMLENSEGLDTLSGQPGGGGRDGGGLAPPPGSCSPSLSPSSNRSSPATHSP
# Procedure, shortened: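 Reporter transcripts, measured by RT-PCR with fluorescent labeling and capillary electrophoresis after 24 h dosing, reflect activity of an exogenous human RARa–GAL4 fusion in transiently transfected HepG2. Fitted for increase relative to DMSO.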
# [3] = BSK_3C_Proliferation: Cell Proliferation Assessment in the BioMAP Diversity Plus: 3C Assay (AID 2283006; active = hit-call score of the fitted dose curve at least 0.9, where 1 is the maximum; inactive = score below 0.9;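 as to AC50: potency may reflect either rise or fall in cell number versus DMSO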); conditions: primary human endothelial cells (HUVEC)
# Procedure, shortened: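 Proliferation as total protein: sulforhodamine B (0.1%) stain of TCA-fixed subconfluent human umbilical vein endothelial cells, absorbance 560 nm, 48 h after dosing. Activity fitted in both directions against DMSO baseline.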
# [4] = molecular target: Peroxisome proliferator-activated receptor gamma (Homo sapiens) (UniProt P37231); experiment: ATG_PPARg_TRANS: Attagene TRANS-FACTORIAL HepG2 Assay for human Peroxisome Proliferator-activated Receptor-gamma (PPARg) (AID 2283007)
# Chain of Peroxisome proliferator-activated receptor gamma (Homo sapiens) (P37231 whole entry, looked up, the tested form may be a part): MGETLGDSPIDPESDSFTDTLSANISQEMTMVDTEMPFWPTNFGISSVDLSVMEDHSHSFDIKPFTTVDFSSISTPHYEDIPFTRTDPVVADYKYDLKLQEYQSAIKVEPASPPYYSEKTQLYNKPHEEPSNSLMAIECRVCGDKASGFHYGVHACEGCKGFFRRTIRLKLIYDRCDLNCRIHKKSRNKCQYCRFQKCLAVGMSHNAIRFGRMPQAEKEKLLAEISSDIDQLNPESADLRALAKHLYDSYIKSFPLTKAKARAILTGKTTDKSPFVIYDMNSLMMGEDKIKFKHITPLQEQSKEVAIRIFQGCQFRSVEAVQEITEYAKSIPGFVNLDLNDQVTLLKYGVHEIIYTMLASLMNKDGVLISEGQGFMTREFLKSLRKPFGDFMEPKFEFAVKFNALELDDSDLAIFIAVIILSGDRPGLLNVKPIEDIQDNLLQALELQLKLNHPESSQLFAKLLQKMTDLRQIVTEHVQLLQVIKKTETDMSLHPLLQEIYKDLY
# Procedure, shortened: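 After 24 h of chemical exposure, transfected HepG2 cells carrying PPARγ-Gal4 chimera reporter constructs are lysed for RNA. Reporter transcripts are measured by RT-PCR and capillary electrophoresis with fluorescent labelling, and gain of signal is fitted versus DMSO.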
# [5] = molecular target: human Retinoic Acid Receptor gamma (RARg), RARG (gene 5916) (UniProt P13631); experiment: ATG_RARg_TRANS: Attagene TRANS-FACTORIAL HepG2 Assay for human Retinoic Acid Receptor gamma (RARg) (AID 2283009)
# Chain of human Retinoic Acid Receptor gamma (RARg), RARG (gene 5916) (P13631 whole entry, looked up, the tested form may be a part): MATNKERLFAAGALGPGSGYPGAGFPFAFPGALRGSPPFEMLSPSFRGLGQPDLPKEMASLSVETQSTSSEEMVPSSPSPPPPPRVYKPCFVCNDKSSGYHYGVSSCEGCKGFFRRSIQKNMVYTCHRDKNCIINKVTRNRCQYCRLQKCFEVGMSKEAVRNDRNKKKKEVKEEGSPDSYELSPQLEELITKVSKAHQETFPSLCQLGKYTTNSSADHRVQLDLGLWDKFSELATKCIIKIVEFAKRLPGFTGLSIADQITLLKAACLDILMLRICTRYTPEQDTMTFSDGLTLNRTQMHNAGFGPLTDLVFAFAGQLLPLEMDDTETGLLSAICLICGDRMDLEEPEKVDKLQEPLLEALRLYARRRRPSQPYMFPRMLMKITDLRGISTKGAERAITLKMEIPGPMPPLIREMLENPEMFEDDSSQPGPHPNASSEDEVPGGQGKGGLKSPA
# Procedure, shortened: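 Transactivation of exogenous RARg-Gal4 fusion measured as reporter transcript induction after 24 h in transfected HepG2 cells. RNA reverse-transcribed, amplified, fluorescently labeled and resolved by capillary electrophoresis; increase relative to DMSO.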
# [6] = molecular target: human RAR-related Orphan Receptor beta (RORb), RORB (gene 6096) (UniProt Q92753); experiment: ATG_RORb_TRANS: Attagene TRANS-FACTORIAL HepG2 Assay for human RAR-related Orphan Receptor beta (RORb) (AID 2283010)
# Chain of human RAR-related Orphan Receptor beta (RORb), RORB (gene 6096) (Q92753 whole entry, looked up, the tested form may be a part): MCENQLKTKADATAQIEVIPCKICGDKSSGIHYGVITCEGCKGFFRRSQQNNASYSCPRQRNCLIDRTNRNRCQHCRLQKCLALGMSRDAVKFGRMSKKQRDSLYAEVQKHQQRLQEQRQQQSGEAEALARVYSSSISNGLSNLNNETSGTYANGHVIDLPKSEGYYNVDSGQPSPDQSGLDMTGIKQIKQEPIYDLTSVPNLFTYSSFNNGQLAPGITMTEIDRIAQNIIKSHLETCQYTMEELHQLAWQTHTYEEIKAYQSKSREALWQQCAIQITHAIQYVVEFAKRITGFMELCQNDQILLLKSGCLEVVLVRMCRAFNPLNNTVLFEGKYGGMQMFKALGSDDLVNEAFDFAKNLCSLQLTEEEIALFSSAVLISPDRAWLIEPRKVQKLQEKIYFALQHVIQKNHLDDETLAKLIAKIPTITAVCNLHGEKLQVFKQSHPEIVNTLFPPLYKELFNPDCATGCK
# Procedure, shortened: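 Read-out is reporter mRNA induction, quantified by RT-PCR with fluorescent capillary electrophoresis, 24 h post-dose in transiently transfected HepG2 expressing exogenous NR-Gal4 chimera. Activity fitted upward versus DMSO.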
# [7] = molecular target: human RAR-related Orphan Receptor gamma (RORg), RORC (gene 6097) (UniProt P51449); experiment: ATG_RORg_TRANS: Attagene TRANS-FACTORIAL HepG2 Assay for human RAR-related Orphan Receptor gamma (RORg) (AID 2283011)
# Chain of human RAR-related Orphan Receptor gamma (RORg), RORC (gene 6097) (P51449 whole entry, looked up, the tested form may be a part): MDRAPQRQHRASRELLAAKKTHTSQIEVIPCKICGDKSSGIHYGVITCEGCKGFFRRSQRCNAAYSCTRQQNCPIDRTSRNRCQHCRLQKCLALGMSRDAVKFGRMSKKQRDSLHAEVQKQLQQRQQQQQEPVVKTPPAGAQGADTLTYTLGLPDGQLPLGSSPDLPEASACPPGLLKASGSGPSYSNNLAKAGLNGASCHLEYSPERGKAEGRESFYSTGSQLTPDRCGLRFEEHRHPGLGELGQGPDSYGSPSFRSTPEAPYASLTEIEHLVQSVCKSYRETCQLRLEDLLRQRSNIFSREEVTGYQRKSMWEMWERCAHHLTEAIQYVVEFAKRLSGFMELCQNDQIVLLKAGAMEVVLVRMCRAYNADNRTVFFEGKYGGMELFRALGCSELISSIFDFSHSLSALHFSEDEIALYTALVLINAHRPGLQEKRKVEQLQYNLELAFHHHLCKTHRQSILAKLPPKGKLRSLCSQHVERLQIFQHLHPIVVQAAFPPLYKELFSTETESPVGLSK
# Procedure, shortened: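 Transient MRTU transfection of HepG2 (TRANS format, exogenous NR-Gal4 chimera). 24 h dosing. Total RNA → oligo(dT) RT → PCR → 6-FAM labelling → HpaI cut → CE. Gain vs DMSO.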
# [8] = read-out: Intercellular Adhesion Molecule 1 (ICAM1), ICAM1 (gene 3383); experiment: BSK_3C_ICAM1: BioMAP Diversity Plus: 3C Assay for Intercellular Adhesion Molecule 1 (ICAM1) Biomarker Activity (AID 2283003; active = hit-call score of the fitted dose curve at least 0.9, where 1 is the maximum; inactive = score below 0.9); conditions: primary human endothelial cells (HUVEC); actives raise or lower the signal
# Procedure, shortened: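 ELISA readout of ICAM1 in human umbilical vein endothelial cells in the 3C system, taken 24 h post-dose. Gain or loss of signal versus DMSO was fitted in both directions, with SRB total-protein staining run in parallel.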
# [9] = molecular target: Nuclear receptor subfamily 1 group I member 2 (Homo sapiens) (UniProt O75469); experiment: ATG_PXR_TRANS: Attagene TRANS-FACTORIAL HepG2 Assay for human Pregnane X Receptor (PXR) (AID 2283008)
# Chain of Nuclear receptor subfamily 1 group I member 2 (Homo sapiens) (O75469 whole entry, looked up, the tested form may be a part): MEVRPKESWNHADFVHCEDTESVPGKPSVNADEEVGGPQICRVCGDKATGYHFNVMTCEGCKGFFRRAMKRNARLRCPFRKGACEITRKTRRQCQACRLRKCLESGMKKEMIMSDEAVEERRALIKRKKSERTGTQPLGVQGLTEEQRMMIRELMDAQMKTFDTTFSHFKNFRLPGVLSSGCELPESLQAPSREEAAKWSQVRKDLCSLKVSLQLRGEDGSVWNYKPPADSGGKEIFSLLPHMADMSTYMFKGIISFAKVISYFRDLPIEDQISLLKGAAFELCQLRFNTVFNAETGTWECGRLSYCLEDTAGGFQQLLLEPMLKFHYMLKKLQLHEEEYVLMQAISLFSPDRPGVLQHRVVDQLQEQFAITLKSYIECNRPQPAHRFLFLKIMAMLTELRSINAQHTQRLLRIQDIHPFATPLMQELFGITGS
# Procedure, shortened: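 Transactivation by exogenous PXR–GAL4 fusion measured as reporter transcript induction after 24 h compound treatment of transfected human HepG2 cells. Read-out via RT-PCR and capillary electrophoresis of labelled fragments, fitted upward relative to DMSO.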
smiles,measurement,setting,value
Oc1ccccc1O,outcome,[1],inactive
same,outcome,[2],inactive
same,AC50,[3],10.1 µM (active)
same,outcome,[4],inactive
same,outcome,[5],inactive
same,outcome,[6],inactive
same,outcome,[7],inactive
CC(C)(C)c1ccccc1,outcome,[8],inactive
same,outcome,[3],inactive
same,outcome,[6],inactive
CC(=O)O,outcome,[3],inactive
same,outcome,[9],inactive
C=CCc1ccc(OC)c(OC)c1,outcome,[3],inactive
same,outcome,[4],inactive
same,AC50,[9],28.8 µM (active)
same,outcome,[7],inactive
CCCCc1nc2cccnc2n1Cc1ccc(-c2ccccc2-c2nnn[nH]2)cc1,outcome,[3],inactive
same,AC50,[4],4.39 µM (active)
same,AC50,[9],27.4 µM (active)
same,outcome,[6],inactive
CS(=O)(=O)c1ccc([C@@H](C[C@H]2CCC(=O)C2)C(=O)Nc2cnccn2)cc1Cl,outcome,[3],inactive
same,outcome,[4],inactive
same,outcome,[9],inactive
same,outcome,[6],inactive
same,outcome,[7],inactive
Cc1ccc(C(C)(C)C)c(O)c1,outcome,[3],inactive
same,outcome,[4],inactive
same,AC50,[9],47.2 µM (active)
O=C1OC(c2ccc(O)cc2)(c2ccc(O)cc2)c2ccccc21,outcome,[2],inactive
same,AC50,[3],15 µM (active)
same,AC50,[9],0.604 µM (active)
same,outcome,[5],inactive
CCCCC(CC)COC(=O)CCCCCCCC(=O)OCC(CC)CCCC (stereo not drawn),outcome,[3],inactive
same,outcome,[9],inactive
CC(C)COC(=O)CCCCC(=O)OCC(C)C,outcome,[1],inactive
same,outcome,[2],inactive
same,outcome,[3],inactive
same,outcome,[4],inactive
same,outcome,[9],inactive
same,outcome,[5],inactive
same,outcome,[7],inactive
Cc1ccc(-c2cc(C(F)(F)F)nn2-c2ccc(S(N)(=O)=O)cc2)cc1,outcome,[1],inactive
same,outcome,[2],inactive
same,AC50,[3],20 µM (active)
same,outcome,[4],inactive
same,outcome,[9],inactive
same,outcome,[5],inactive
O=C(NS(=O)(=O)/C=C/c1cccs1)c1ccc(F)cc1Br,AC50,[3],2.87 µM (active)
same,AC50,[4],21.6 µM (active)
same,AC50,[9],11.4 µM (active)
same,outcome,[6],inactive
same,outcome,[7],inactive
CN(C)CCCN(C)CCCN(C)C,outcome,[3],inactive
same,outcome,[4],inactive
same,outcome,[9],inactive
CC(C)c1cccc(C(C)C)c1NC(=O)NS(=O)(=O)c1cc(C(C)(C)O)co1,outcome,[1],inactive
same,outcome,[3],inactive
same,AC50,[9],9.03 µM (active)
same,outcome,[5],inactive
same,outcome,[6],inactive
same,outcome,[7],inactive
O=C1O[C@H]([C@H](O)CO)C(O)=C1O,outcome,[8],inactive
same,outcome,[3],inactive
same,outcome,[6],inactive
same,outcome,[7],inactive
O=C1c2c(O)cccc2Cc2cccc(O)c21,AC50,[3],15 µM (active)
same,outcome,[6],inactive
